Assay [1] in a line: CLD_ACTIN_6hr: CellzDirect (CLD) Gene Expression Assay for Baseline Control (Actin) at 6 hours (AID 2283676).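 Note: active means increased actin mRNA relative to DMSO vehicle.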 In short, it runs like this: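 Baseline actin transcript level measured by qNPA (S1 nuclease protection, chemiluminescence) in human hepatocyte cultures 6 h after chemical exposure; 0.2% DMSO vehicle as reference, cytotoxicity noted from morphology.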
A short description of assay [2]: CCTE_Padilla_ZF_144hpf_TERATOSCORE: (Legacy) CCTE's 144 Hour Post-fertilization zebrafish Assay Teratoscore, Padilla Lab (AID 2283679; active = hit-call score of the fitted dose curve at least 0.9, where 1 is the maximum; inactive = score below 0.9;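 for AC50: zebrafish embryos with chorions exposed by immersion from 6-8 hpf to 5 dpf with daily renewal; teratogenicity score from eye scoring of death hatching and malformations at 144 hpf; higher score means more developmental defects relative to DMSO baseline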). In short, it runs like this:
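Larvae scored by eye at 144 hpf for death, hatching and malformations after a day in clean Hanks'. Before that, daily-renewed exposure at 80 uM (0.4% DMSO, 26C) from roughly 6-8 hpf through 5 dpf, 4 embryos per chemical.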

Read-out in assay [3]: Glyceraldehyde-3-phosphate dehydrogenase (Homo sapiens) (UniProt P04406)
Briefly: CLD_GAPDH_6hr: CellzDirect (CLD) Gene Expression Assay for Baseline Control (Glyceraldehyde 3-phosphate dehydrogenase) at 6 hours (AID 2283681).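 Note: active means increased signal relative to DMSO vehicle.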 An outline of the steps:
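GAPDH baseline-control readout from qNPA (S1 nuclease digestion, probe hybridization, chemiluminescence) in lysates of cultured human hepatocytes harvested 6 h post-dosing. Chemicals tested at multiple concentrations versus 0.2% DMSO vehicle; microscopy-based cytotoxicity flagged yes/no.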

Read-out in assay [4]: ABC Transporter (ABCB1), ABCB1 (gene 5243)
Nature of the assay: CLD_ABCB1_24hr: CellzDirect (CLD) Gene Expression Assay for ABC Transporter (ABCB1) at 24 hours (AID 2283684). An outline of the steps:
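ABCB1 mRNA induction versus 0.2% DMSO vehicle was read by qNPA chemiluminescence at 24 h. Cultured human hepatocytes from two donor preparations received daily fresh dosing, and phase-contrast cytotoxicity calls were annotated alongside the data.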

Read-out in assay [5]: Broad substrate specificity ATP-binding cassette transporter ABCG2 (Homo sapiens) (UniProt Q9UNQ0)
Nature of the assay: CLD_ABCG2_24hr: CellzDirect (CLD) Gene Expression Assay for ABC Transporter (ABCG2) at 24 hours (AID 2283685). An outline of the steps: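 ABCG2 mRNA induction, read as gain of chemiluminescent signal over 0.2% DMSO, was measured by quantitative nuclease protection at 24 h. Cultured human liver hepatocytes were given fresh dosing solutions of test chemicals at several concentrations each day.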

Read-out in assay [6]: Cytochrome P450 3A4 (Homo sapiens) (UniProt P08684)
Nature of the assay: CLD_CYP3A4_24hr: CellzDirect (CLD) Gene Expression Assay for xenobiotic metabolism (CYP3A4) at 24 hours (AID 2283689). In short, it runs like this: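 CYP3A4 mRNA induction read by quantitative nuclease protection (chemiluminescence) 24 hr after dosing. Cultured human hepatocytes (two donor preparations) treated daily, vehicle 0.2% DMSO; phase-contrast morphology annotates cytotoxicity.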

Read-out in assay [7]: sulfotransferase (SULT2A), SULT2A1 (gene 6822)
Briefly: CLD_SULT2A_24hr: CellzDirect (CLD) Gene Expression Assay for sulfotransferase (SULT2A) at 24 hours (AID 2283694).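 For AC50: potency for increased SULT2A1 mRNA level as induction over DMSO baseline.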 In short, it runs like this:
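mRNA is measured by qNPA: probe hybridisation, S1 nuclease digestion, chemiluminescence, in lysates from human primary hepatocytes harvested 24 h after daily dosing. Vehicle was 0.2% DMSO. Phase-contrast microscopy flagged cytotoxicity (yes/no).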

Read-out in assay [8]: Cytochrome P450 2B6 (Homo sapiens) (UniProt P20813)
Briefly: CLD_CYP2B6_6hr: CellzDirect (CLD) Gene Expression Assay for xenobiotic metabolism (CYP2B6) at 6 hours (AID 2283677).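 Note: actives raise CYP2B6 transcript above DMSO baseline so AC50 marks an inducer.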 An outline of the steps: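 CYP2B6 transcript levels, read by chemiluminescent qNPA, were fitted for increase versus DMSO baseline; cultured human liver hepatocytes from two donor preparations were harvested 6 h after exposure to test chemicals at multiple concentrations.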

Read-out in assay [9]: Cytochrome P450 2C19 (Homo sapiens) (UniProt P33261)
Nature of the assay: CLD_CYP2C19_6hr: CellzDirect (CLD) Gene Expression Assay for xenobiotic metabolism (CYP2C19) at 6 hours (AID 2283678). In short, it runs like this: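 CYP2C19 transcript induction was quantified by quantitative nuclease protection assay with chemiluminescent read-out, 6 h after dosing. Cells were primary human hepatocytes from two donor preparations, given fresh dosing solutions daily in 0.2% DMSO vehicle. Activity was relative to DMSO.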

Read-out in assay [10]: Cytochrome P450 2B6 (Homo sapiens) (UniProt P20813)
Briefly: CLD_CYP2B6_24hr: CellzDirect (CLD) Gene Expression Assay for xenobiotic metabolism (CYP2B6) at 24 hours (AID 2283686). In short, it runs like this:
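qNPA chemiluminescent measurement of mRNA at 24 hours in human primary hepatocyte cultures from two donor preparations, with daily fresh dosing and 0.2% DMSO vehicle as baseline. Morphology-based cytotoxicity flagged yes/no.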

Read-out in assay [11]: Cytochrome P450 2C19 (Homo sapiens) (UniProt P33261)
Nature of the assay: CLD_CYP2C19_24hr: CellzDirect (CLD) Gene Expression Assay for xenobiotic metabolism (CYP2C19) at 24 hours (AID 2283687).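 Note: activity means mRNA induction above DMSO vehicle baseline.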 In short, it runs like this:
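CYP2C19 mRNA was quantified by qNPA chemiluminescence after 24 h of daily dosing of cultured human primary hepatocytes from two donors; vehicle was 0.2% DMSO, and increases over DMSO baseline were fitted.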

Read-out in assay [12]: Cytochrome P450 2C9 (Homo sapiens) (UniProt P11712)
Briefly: CLD_CYP2C9_24hr: CellzDirect (CLD) Gene Expression Assay for xenobiotic metabolism (CYP2C9) at 24 hours (AID 2283688). In short, it runs like this: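 Induction of CYP2C9 mRNA was quantified by quantitative nuclease protection assay (chemiluminescence), gain of signal versus 0.2% DMSO vehicle, 24 h after dosing. Human primary hepatocytes (two donors) received fresh chemical daily at multiple concentrations; morphology-based cytotoxicity flagged yes/no.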

Read-out in assay [13]: glucuronosyltransferase (UGT1A1), UGT1A1 (gene 54658)
Nature of the assay: CLD_UGT1A1_24hr: CellzDirect (CLD) Gene Expression Assay for glucuronosyltransferase (UGT1A1) at 24 hours (AID 2283696). An outline of the steps:
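UGT1A1 transcript induction was measured by quantitative nuclease protection assay (chemiluminescence) in human hepatocyte cultures 24 h after daily fresh dosing, with 0.2% DMSO as vehicle and baseline.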

Read-out in assay [14]: ABC Transporter (ABCB1), ABCB1 (gene 5243)
Nature of the assay: CLD_ABCB1_48hr: CellzDirect (CLD) Gene Expression Assay for ABC Transporter (ABCB1) at 48 hours (AID 2283695). In short, it runs like this: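 ABCB1 mRNA was measured by quantitative nuclease protection assay (chemiluminescence) 48 h after dosing. Human hepatocyte cultures from two separate donors received fresh dosing solutions daily for two days, with 0.2% DMSO as vehicle. Positive-direction fit against DMSO.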

Read-out in assay [15]: ABC Transporter (ABCB11), ABCB11 (gene 8647)
Nature of the assay: CLD_ABCB11_48hr: CellzDirect (CLD) Gene Expression Assay for ABC Transporter (ABCB11) at 48 hours (AID 2283697). An outline of the steps:
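Induction of ABCB11 mRNA relative to 0.2% DMSO, measured at 48 h by qNPA chemiluminescence. Cultured human hepatocytes (two donors) received fresh dosing solutions at several concentrations on two consecutive days.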

Read-out in assay [16]: Cytochrome P450 3A4 (Homo sapiens) (UniProt P08684)
Nature of the assay: CLD_CYP3A4_6hr: CellzDirect (CLD) Gene Expression Assay for xenobiotic metabolism (CYP3A4) at 6 hours (AID 2283680). In short, it runs like this:
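CYP3A4 mRNA induction, 6 h after dosing of cultured primary human hepatocytes from two donors, read by quantitative nuclease protection (qNPA, chemiluminescence). Vehicle 0.2% DMSO as baseline; morphology-based cytotoxicity annotated yes/no.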

Read-out in assay [17]: xenobiotic metabolism (CYP1A2), CYP1A2 (gene 1544)
Briefly: CLD_CYP1A2_24hr: CellzDirect (CLD) Gene Expression Assay for xenobiotic metabolism (CYP1A2) at 24 hours (AID 2283683). In short, it runs like this:
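CYP1A2 mRNA induction measured by quantitative nuclease protection (chemiluminescent) in human primary hepatocytes 24 h after multi-concentration chemical dosing with daily fresh solutions. DMSO (0.2%) baseline; positive-direction fitting; morphology-based cytotoxicity noted.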

Read-out in assay [18]: Cytochrome P450 3A4 (Homo sapiens) (UniProt P08684)
Briefly: CLD_CYP3A4_48hr: CellzDirect (CLD) Gene Expression Assay for xenobiotic metabolism (CYP3A4) at 48 hours (AID 2283698). In short, it runs like this: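 CYP3A4 induction read by qNPA chemiluminescence after 48 h, with fresh dosing solutions on consecutive days, in cultured human hepatocytes (two donors). Vehicle 0.2% DMSO as baseline; microscopy-based cytotoxicity annotated yes/no alongside data.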

Inconclusive results are not listed. The source made the active and inactive calls. Rule for the calls, unless noted: active = hit-call score of the fitted dose curve at least 0.9, where 1 is the maximum; inconclusive = response in the unintended direction; inactive = score below 0.9.

Sequence of Cytochrome P450 2C19 (Homo sapiens) (P33261 whole entry, looked up): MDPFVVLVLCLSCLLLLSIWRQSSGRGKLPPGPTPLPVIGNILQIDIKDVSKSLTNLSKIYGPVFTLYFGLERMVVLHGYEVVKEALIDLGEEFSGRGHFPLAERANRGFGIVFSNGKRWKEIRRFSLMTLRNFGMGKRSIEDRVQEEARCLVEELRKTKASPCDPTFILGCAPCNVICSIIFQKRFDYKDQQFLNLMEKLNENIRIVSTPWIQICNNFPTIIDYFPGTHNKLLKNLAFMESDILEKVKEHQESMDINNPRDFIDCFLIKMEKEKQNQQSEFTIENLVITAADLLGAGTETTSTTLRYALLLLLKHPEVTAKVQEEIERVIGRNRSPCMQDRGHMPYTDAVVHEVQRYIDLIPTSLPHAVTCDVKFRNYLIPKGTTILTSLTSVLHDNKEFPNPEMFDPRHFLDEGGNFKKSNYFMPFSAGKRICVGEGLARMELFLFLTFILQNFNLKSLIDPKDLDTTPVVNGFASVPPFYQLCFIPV
Sequence of Broad substrate specificity ATP-binding cassette transporter ABCG2 (Homo sapiens) (Q9UNQ0 whole entry, looked up): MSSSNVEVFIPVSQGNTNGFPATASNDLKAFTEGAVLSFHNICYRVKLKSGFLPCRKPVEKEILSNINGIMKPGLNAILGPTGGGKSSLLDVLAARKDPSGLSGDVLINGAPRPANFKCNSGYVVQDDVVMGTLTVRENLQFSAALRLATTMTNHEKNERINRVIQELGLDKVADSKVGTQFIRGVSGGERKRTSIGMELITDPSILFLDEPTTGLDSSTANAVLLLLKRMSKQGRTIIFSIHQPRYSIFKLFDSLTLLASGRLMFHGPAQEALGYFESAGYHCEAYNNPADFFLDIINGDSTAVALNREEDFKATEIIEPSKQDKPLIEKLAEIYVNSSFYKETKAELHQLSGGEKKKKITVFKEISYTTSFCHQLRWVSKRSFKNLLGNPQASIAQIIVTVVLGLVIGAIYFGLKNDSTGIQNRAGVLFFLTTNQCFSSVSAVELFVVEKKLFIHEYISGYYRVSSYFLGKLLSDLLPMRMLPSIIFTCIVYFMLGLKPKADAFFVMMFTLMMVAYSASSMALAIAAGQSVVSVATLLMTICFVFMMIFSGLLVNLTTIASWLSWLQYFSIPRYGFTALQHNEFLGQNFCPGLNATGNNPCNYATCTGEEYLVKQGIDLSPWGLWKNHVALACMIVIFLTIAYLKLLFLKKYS
Sequence of Cytochrome P450 3A4 (Homo sapiens) (P08684 whole entry, looked up): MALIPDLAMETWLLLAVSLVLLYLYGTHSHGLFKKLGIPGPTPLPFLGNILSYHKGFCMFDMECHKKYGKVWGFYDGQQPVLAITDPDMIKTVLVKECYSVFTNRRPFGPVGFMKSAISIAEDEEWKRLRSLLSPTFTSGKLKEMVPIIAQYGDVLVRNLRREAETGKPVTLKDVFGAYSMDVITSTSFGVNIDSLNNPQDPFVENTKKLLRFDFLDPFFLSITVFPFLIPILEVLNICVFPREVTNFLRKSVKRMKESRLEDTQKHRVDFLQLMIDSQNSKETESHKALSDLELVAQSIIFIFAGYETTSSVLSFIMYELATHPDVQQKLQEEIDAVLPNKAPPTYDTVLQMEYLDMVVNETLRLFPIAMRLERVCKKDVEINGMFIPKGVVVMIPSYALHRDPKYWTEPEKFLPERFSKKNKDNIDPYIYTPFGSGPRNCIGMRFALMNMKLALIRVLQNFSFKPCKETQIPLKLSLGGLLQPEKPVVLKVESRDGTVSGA
Sequence of Glyceraldehyde-3-phosphate dehydrogenase (Homo sapiens) (P04406 whole entry, looked up): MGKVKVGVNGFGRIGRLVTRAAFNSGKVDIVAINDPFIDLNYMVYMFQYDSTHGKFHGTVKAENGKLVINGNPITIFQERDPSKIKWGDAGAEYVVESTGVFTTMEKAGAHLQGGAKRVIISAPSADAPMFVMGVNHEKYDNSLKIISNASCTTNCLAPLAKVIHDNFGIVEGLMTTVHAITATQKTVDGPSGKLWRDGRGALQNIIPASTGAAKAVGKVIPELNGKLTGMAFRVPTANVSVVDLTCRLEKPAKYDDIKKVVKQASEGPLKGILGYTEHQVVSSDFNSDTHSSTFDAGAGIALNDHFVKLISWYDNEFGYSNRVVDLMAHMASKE

For `Cn1c(-c2ccccc2)cc(-c2ccccc2)[n+]1C`, the compound was called inactive in assay [1], in assay [2], in [3], in [4], in assay [5] and in [6]. The AC50 (in general, the midpoint of the concentration-response curve, whichever way the signal moves) in [7] was 8.08 µM (active).
`CC(C)=CC1C(C(=O)OCc2coc(Cc3ccccc3)c2)C1(C)C` (centres undefined): the AC50 was 7.48 µM (active) in assay [8], 1.71 µM (active) in [2] and 5.63 µM (active) in [10]. Besides, the compound was classed as inactive in assay [9], in assay [5], in assay [11], in assay [12], in assay [6] and in assay [7]. Moreover, the compound was classed as inactive in assay [13].
In the case of `CCCN(CC)CC1COC2(CCC(C(C)(C)C)CC2)O1` (centres undefined), the AC50 is 13.4 µM (active) in [8]; 62.9 µM (active) in assay [2]; 9.21 µM (active) in [10]; 4.82 µM (active) in assay [6]; 3.97 µM (active) in assay [7]. In addition, the result in assay [5], in assay [11] and in assay [13] was inactive.
With `COCc1cnc(C2=NC(C)(C(C)C)C(=O)N2)c(C(=O)O)c1` (centres undefined), the compound was called inactive in assay [1], in assay [9], in assay [5], in [12], in assay [6] and in assay [7]. The compound was classed as inactive in [14], in assay [13] and in assay [15]. Further, the AC50 in assay [2] is 5.5 µM (active).
Regarding `N#Cc1c[nH]cc1-c1cccc2c1OC(F)(F)O2`, the AC50 in assay [8] was 5.4 µM (active); in assay [2] it was 4.19 µM (active); in assay [6], 4.26 µM (active). Moreover, in [13], the outcome was inactive.
As for `COCC(=O)N(c1c(C)cccc1C)C(C)C(=O)OC` (centres undefined), the AC50 in assay [8] is 2.5 µM (active). Further, the call in assay [9], in assay [2], in assay [4], in [5], in assay [11] and in assay [12] was inactive. The result in assay [7] and in assay [13] was inactive.
In the case of `OC(c1ccc(Cl)cc1)(c1ccc(Cl)cc1)C(Cl)(Cl)Cl`, the AC50 is 3.96 µM (active) in [8]; 12 µM (active) in assay [2]; 3.68 µM (active) in assay [16]; 4.08 µM (active) in assay [10]; 4.09 µM (active) in assay [6]; 20 µM (active) in assay [7]. The call in [9], in [5], in assay [12], in assay [13] and in assay [15] was inactive.
Turning to `CCN(CC)c1nc(C)cc(OP(=S)(OC)OC)n1`, the AC50 in assay [8] was 1.59 µM (active); in assay [2], 14.8 µM (active); in assay [17], 3.97 µM (active); in assay [6], 3.81 µM (active); in assay [18], 3.58 µM (active). Besides, the result in assay [7] and in assay [13] was inactive.
As to `O=C(O)c1c(Cl)ccc2cc(Cl)cnc12`, the result in assay [8], in [9], in assay [2], in assay [4], in assay [5] and in assay [11] was inactive. Also, the call in [12], in [6], in [7], in assay [13] and in [15] was inactive.
Regarding `CCOc1nc(C(Cl)(Cl)Cl)ns1`, the compound was classed as inactive in assay [1], in assay [9], in assay [2], in assay [5], in [12] and in assay [6]. Also, the compound was called inactive in assay [13] and in [15].
As to `O=P(O)(O)CCCl`, the call in assay [1], in assay [2], in [17], in assay [11], in assay [6] and in assay [13] was inactive. Further, in [15], the compound was called inactive.
Turning to `CC(C)(C)C(=O)C(Oc1ccc(Cl)cc1)n1cncn1` (centres undefined), the AC50 in assay [8] is 3.95 µM (active); in assay [2], 17.4 µM (active); in [10] it was 4.5 µM (active); in assay [6], 1.63 µM (active). In addition, the result in [9], in [5], in [11], in assay [12], in assay [7] and in assay [14] was inactive. The result in assay [13] was inactive.
For the compound `Nc1c(Cl)c(F)nc(OCC(=O)O)c1Cl`, the result in assay [8], in [2], in [5], in [11], in assay [12] and in assay [6] was inactive. In addition, the call in assay [13] and in [15] was inactive. The AC50 in assay [18] was 0.0004 µM (active).
On to `CCNC(=O)NC(=O)C(C#N)=NOC`, for which the call in assay [9], in assay [17], in [4], in assay [5], in assay [11] and in [12] was inactive. The result in [15] was inactive. For the same compound, the AC50 in assay [2] is 33.1 µM (active).
Consider `C=CCOC(=O)C(C)(C)OC(=O)c1cc(-n2c(=O)cc(C(F)(F)F)n(C)c2=O)ccc1Cl`, for which the AC50 in assay [8] was 0.32 µM (active); in [2], 0.00588 µM (active); in [6], 0.47 µM (active); in assay [18], 2.79 µM (active). Further, the outcome in [5], in assay [11], in assay [12] and in assay [13] was inactive.
With `CC(C)C1(C)N=C(c2ncccc2C(=O)O)NC1=O` (centres undefined), the AC50 in [8] was 0.00054 µM (active); in assay [10], 0.000671 µM (active). Further, the compound was classed as inactive in assay [9], in assay [2], in assay [4], in assay [5], in assay [11] and in [12]. Besides, the compound was called inactive in assay [7], in assay [13] and in assay [15].
